SNCA viab count: reduces viability of HEK-293 SNCA reporter cells | HEK-293-SNCA-luc viability, GF-AFC fluorescence, 24 h | Potency, µM (titrated, usually from 57.1 µM), hits mostly cytotoxic | hit rate 0.12% among 150,000 | AID 1671193; note: nearly all actives have a fitted effect of over 30% in size
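HEK-293-SNCA-luc cells (1500/well) plated 24 h, then exposed 24 h to a dilution series; GF-AFC added 30 min at 37C, fluorescence 405/540 nm; normalised to medium-only and DMSO wells, Hill fit.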
KDM5B inhibitor: KDM5B demethylase inhibition; Q9UGL1; KDM5B demethylase, FDH-coupled NADH fluorescence (FDH is formaldehyde dehydrogenase); Potency, µM (series often up to 57.7 µM), hits mostly inhibitors; hit rate 2.6% among 220,000; note: nearly all actives have a fitted effect of over 70% in size
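Compound dilutions met 200 nM (final) KDM5BΔAP for 10 min at room temperature before substrate addition. The substrate mix held 12.5 µM H3K4me3 with cofactors 25 µM α-ketoglutarate and 50 µM Fe²⁺. NADH signal gain over 30 min defined activity.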
IP6K1 inhibitor: inhibitors of human IP6K1; Q92551; IP6K1 kinase, ADP-Glo luminescence, 2 h; hits give low values; activity change, % (series mostly up to about 58 µM); hit rate 0.81% among 140,000; AID 1645851; in the data active = activity change below about -25%
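ADP-Glo luminescence measures ADP made by human IP6K1 during a 2 h RT reaction with ATP/IP6 (mix at 1.3 mM/130 uM); top library doses 57.5 and 19.1 uM final.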
SNCA expr inhib: inhibitors of alpha-synuclein (SNCA) gene expression. AID 1671194. hit rate 0.17% among 140,000. HEK-293 SNCA-luciferase knock-in, luminescence, 24 h. Potency, µM (series often up to 57.2 µM), actives largely listed as inhibitors; note: nearly all actives have a fitted effect of over 45% in size
Hits are given with their value; . = inactive; ? = inconclusive; / = not tested or not shown; [ ] = remark or other dose. Rows were chosen to be rich in hits. Some 3% of all compounds tested hit in one or more screens of this group. Unless noted, calls come from the whole dose curve; as a rule, active = well fitted curve in the direction sought with a large enough effect; inconclusive = small, poorly fitted or top-dose-only effect, or another doubt; inactive = no such curve, though single readings can be large; an effect the other way counts as inactive or inconclusive.

SMILES | SNCA viab count | KDM5B inhibitor | IP6K1 inhibitor | SNCA expr inhib
O=C(Nc1ncc(-c2cccc(F)c2)c2c1OCC2)c1ccc(F)c(Cl)c1 | . | 22.4µM | . | .
O=C(NCc1ccccc1F)C1CCN(C(=O)c2ccc(-c3cncnc3)cc2)CC1 | . | / | . | .
COC(CNc1nc(-c2ccccn2)nc2c1c(C)nn2C)c1cccs1 (stereo unspecified) | . | 28.2µM | . | .
CC(C)CNC(=O)[C@@H]1CCCN1c1nccc(Nc2ccccc2Cl)n1 | .[12.5 µM] | / | . | ?
CCOC(=O)CCNC(=O)N1CCc2c(nc3cc(-c4ccccc4)[nH]n3c2=O)C1 | . | 28µM | . | .
CC(C)S(=O)(=O)CCNc1nccc(-c2cccnc2)n1 | . | 32µM | . | ?
COc1ccccc1-c1nc(-c2nnn3c2COC(c2ccc(C)cc2)C3)no1 (stereo unspecified) | . | 13µM | . | .
CCN(CC)CC1CCN(C(=O)CCc2c[nH]c3ccccc23)CC1 | / | . | / | /
COc1ccccc1Nc1ccnc(N2CCN(C(=O)c3ccccc3Cl)CC2)n1 | ? | / | . | ?
CCCc1noc(-c2cccn3c(CNC(=O)C4CC4)nnc23)n1 | . | 25.1µM | . | .
Cc1nc2cnccn2c1C(=O)NCc1ccccc1Cl | / | / | . | /
Cn1ccnc1-c1ccc(N2CCCC(CO)(CCOc3ccccc3)C2)nn1 (stereo unspecified) | ? | 31.6µM | . | .
Cn1ncc2c(C(=O)NC3CC3)cc(-c3ccc(F)cc3)nc21 | . | 112µM | . | .
COc1cccc(CN2CCNc3cnc(Nc4ccccc4)cc3C2)c1 | . | 35µM | . | .
COc1cccc(-c2ccc(CN3CCCC(NC(=O)c4cccnc4)C3)cc2)c1 (stereo unspecified) | / | / | . | /
CN1CCOc2c(C(=O)NCc3cccnc3)cc(-c3ccc(N4CCOCC4)cc3)cc21 | . | ? | . | .
COc1ccc(F)cc1-c1ccc(CN2CCCCC2C(=O)NCc2ccccc2F)cc1 (stereo unspecified) | / | / | . | /
COc1ccc(-c2nc(-c3c(C)noc3C)cc3c2cc(C)n3CCN(C)C)cn1 | . | 40µM | . | .
O=C1CCN(C(=O)c2cccs2)[C@@H]2c3ccccc3OC[C@@H]2CN1CCO | / | / | . | /
COc1ccc(C2CC(c3ccccc3)=NN2c2ccc(S(N)(=O)=O)cc2)cc1 (stereo unspecified) | . | / | . | 13.6µM
CC(C)CNC(=O)C(C)(C)Oc1nn(C(C)C)c2ccc(CN3CCOCC3)cc12 | . | 35µM | . | .
CCn1cc(-c2cc3c(cn2)CN(CCc2ccccc2)CCN3)cn1 | . | 35µM | . | .
Cc1ccc(-c2nc(CNC(=O)[C@@H]3CCC[C@H](N)C3)[nH]c2-c2ccccn2)cc1 | . | 28.2µM | . | .
CCCC1CN(Cc2ccc3c(c2)OCO3)C(=O)c2ccc(C)nc2O1 (stereo unspecified) | . | / | . | .
O=C(O)c1cccc(-c2ccc(F)cc2)c1 | / | . | / | /
SMILES | SNCA viab count | KDM5B inhibitor | IP6K1 inhibitor | SNCA expr inhib
Fc1ccccc1-c1cc2c(ccn2Cc2ccncc2)c(N2CCOCC2)n1 | . | 28µM | . | .
Cc1cc(C)cc(C(=O)NCc2nnc3ccc(-c4ccccc4)nn23)c1 | . | 25.1µM | . | .
COCCNC(=O)C1CCCCN1Cc1ccc(-c2ccccc2OC)cc1 (stereo unspecified) | / | / | . | /
Cn1ncc2c(C(=O)NCc3ccccc3F)cc(-c3ccccc3C(F)(F)F)nc21 | / | / | . | /
CC(C)CNC(=O)Cc1c[nH]c2ncc(-c3cnn(C)c3)cc12 | . | 39.8µM | . | .
COc1ccc2[nH]c(=O)c(CCC(=O)N(C)CCc3ccccc3)cc2c1 | . | 28.2µM | . | ?
O=C(Nc1ccc(Cl)cc1Cl)c1cnn2ncccc12 | . | 35µM | . | .
O=C(Nc1ccccc1F)c1ccc(-c2ccccc2)cc1 | / | . | / | /
CCc1ccc(N2CC(c3noc(-c4ccc5c(c4)OCO5)n3)CC2=O)cc1 (stereo unspecified) | . | 32µM | . | .
COCCNC(=O)CCc1cc2cc(OC)ccc2[nH]c1=O | . | 32µM | . | .
O=Cc1cccc(-c2ccc(C(=O)O)cn2)c1 | . | . | . | .
COc1ccc(-c2nc(N3CCOCC3)cc3c2CN(Cc2ccccc2)C3=O)cn1 | . | 35.5µM | . | .
CC1(C)CNC(=O)c2nc(CCN3CCCc4ccccc43)[nH]c2C1 | . | 16µM | . | .
CN(C)C[C@@H]1CN(c2ncccn2)C[C@H]1NC(=O)c1cc(F)ccc1Cl | . | 31.6µM | . | .
Cc1ccc(-c2cccc(CN3CCCC3C(=O)NCc3ccc(F)cc3F)c2)cc1Cl (stereo unspecified) | / | / | . | /
COc1cccc(-c2ccc(CN3CCCC(NC(=O)c4cccc(Cl)c4)C3)cc2)c1 (stereo unspecified) | . | / | . | ?
COc1ccc(CNc2cc3c(cn2)CN(C)CCN3C)cc1OC | . | ? | . | .
CSc1ccc2cc(CN(C)CCO)c(-c3ccc(Cl)cc3)nc2c1 | . | 28µM | . | .
O=C(CC1CCCCN(Cc2ccccc2)C1=O)Nc1ccccc1F (stereo unspecified) | . | / | . | .
CCC(NC(=O)c1cc(OC)ccc1OC1CCN(C(C)=O)CC1)c1ccc(F)cc1 (stereo unspecified) | . | 28.2µM | . | .
Cc1nc2scc(CC(=O)NCC(C)C)n2c(=O)c1-c1cc(C)n(-c2ccc(C(C)C)cc2)n1 | . | 28.2µM | . | .
COc1ccccc1CC(=O)NC(C)C(=O)N1CCN(c2ccccn2)CC1 (stereo unspecified) | . | 28.2µM | . | .
O=C(NCc1ccc(F)cc1)c1cc(C2CC2)nc2onc(C3CCCNC3)c12 (stereo unspecified) | . | . | . | .
COC(=O)[C@@H]1Cc2c([nH]c3ccccc23)[C@H]2C[C@H](NCCNC(C)=O)C[C@@H](c3ccc(C(F)(F)F)cc3)N21 | . | 10µM | . | .
CN(C)c1ccc(C(=O)NC2CCCN(c3cc(-c4ccc(F)cc4)[nH]n3)C2)cc1 (stereo unspecified) | . | ? | . | .
CC(C)NC(=O)[C@@H]1C[C@@H](NC(=O)c2cnc3c(O)cccn3c2=O)CN1C | ? | 35µM | . | .
CC(C)c1noc(-c2cccn3c(CNC(=O)c4ccc(F)c(F)c4)nnc23)n1 | . | 11.2µM | . | .
COc1ccc(-c2noc(CC3CCN(C(=O)Cc4cccc(C)c4)CC3)n2)cc1 | . | . | . | ?

Source: PubChem BioAssay (National Center for Advancing Translational Sciences (NCATS))
